Laboratory results published in PubChem BioAssay.
Calls of active or inactive are those of the source. Unless noted, the rule behind the calls is not given here.

Columns and labels:
[1] = test system: Wnt5a (protein binding on small-molecule microarray); assay: Wnt5a binders on small-molecule microarray, primary screen, biophysical, 635/667 nm fluorescence (AID 1142); conditions: 635 nm fluorescence, higher = more signal;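 note: fluorescence read at 667 nm with signal to noise per printed feature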
[2] = cell viability in Huh7 cells, primary screen, cytotoxicity control for HCV replication inhibitor project, CellTiter-Glo luminescence, basal, 48 h (AID 1143); conditions: Huh7 HCV replicon, higher = more signal, called active from +8 up or from −8 down;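 note: Huh7 hepatoma cells carrying a hepatitis C replication reporter with no stimulus; test concentration not given here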
[3] = P. aeruginosa biofilm formation inhibitors, primary screen, PAO1 strain, BacTiter-Glo luminescence, LB-PBS (AID 1144); conditions: 12 h, higher = more signal
[4] = CREB reporter modulators without forskolin, primary screen, cell-based, PC12, CRE-LacZ reporter, unstimulated (AID 1145); conditions: no forskolin, luminescence, 4.5 h, higher = more signal, called active from +8 up or from −8 down
[5] = CREB reporter modulators under forskolin, primary screen, cell-based, PC12, CRE-LacZ reporter, forskolin-stimulated (AID 1146); conditions: luminescence, 4.5 h, higher = more signal, called active from +8 up or from −8 down;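 note: PC12 cells with 6xCRE LacZ reporter stimulated by forskolin 10 µM; beta-galactosidase reporter signal reflecting CREB driven transcription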
[6] = target: Streptavidin (Streptomyces avidinii) (UniProt P22629); assay: streptavidin binders on small-molecule microarray, primary screen, artefact control for SMM compound annotation, biophysical, 635/667 nm fluorescence (AID 1147); conditions: streptavidin binding, higher = more signal;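 note: signal reflects streptavidin binding to arrayed compounds as a control protein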
[7] = small-molecule binders of probe aInhba, primary screen, biochemical, small-molecule microarray, 635/667 nm fluorescence (AID 1148); conditions: higher = more signal;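 note: score merges 667nm spot fluorescence with signal-to-noise for antibody binding to printed compounds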
Torsin-1A (Homo sapiens) [8] = target: Torsin-1A (Homo sapiens) (UniProt O14656); assay: torsin A binders from cell lysate, primary screen, small-molecule microarray, wild-type, 635/667 nm (AID 1149); conditions: COS7 hTOR1A-WT lysate, 635 nm fluorescence, higher = more signal
Torsin-1A (Homo sapiens) [9] = target: Torsin-1A (Homo sapiens) (UniProt O14656); assay: small-molecule binders of mutant TOR1A in lysate, primary screen, cell lysate, small-molecule microarray, COS7 lysate, 635/667 nm fluorescence (AID 1150); conditions: COS7 hTOR1A mutant lysate, 635 nm fluorescence, higher = more signal;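 note: score pools 667 nm emission and signal to noise measuring lysate protein binding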
[10] = test system: Sonic hedgehog protein (Shh); assay: small-molecule binders of Shh protein, primary screen, biochemical, small-molecule microarray, 635/667 nm fluorescence (AID 1151); conditions: small-molecule microarray binding, 635 nm fluorescence; higher = more signal;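 note: Shh protein binding to compounds spotted on small-molecule microarray slides; score combines spot fluorescence intensity with signal-to-noise across triplicate slides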
[11] = E. coli DRC41 culture turbidity changes, primary screen, E. coli filamentation inducer project, strain DRC41, OD650, 48 h (AID 1152);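 note: E. coli MC1000 strain DRC41 lacking acrAB efflux pump and sulA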; conditions: E. coli DRC41 (acrAB sulA), higher = more signal, called active from +8 up or from −8 down
[12] = small-molecule binders of probe aLefty1, primary screen, biochemical, small-molecule microarray, 635/667 nm fluorescence (AID 1153); conditions: higher = more signal;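 note: score merges spot fluorescence with signal-to-noise ratio from the scanned slide images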
[13] = PSAC antagonists in infected red cells, primary screen, cell-based, P. falciparum Indochina, OD700, 1 h (AID 1154); conditions: P. falciparum Indochina infected RBC osmotic lysis, higher = more signal, called active from +8 up or from −8 down
[14] = PSAC antagonists in infected red cells, primary screen, cell-based, P. falciparum Indochina, OD700, 2 h (AID 1155);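 note: lysis reports solute entry through the parasite surface anion channel PSAC; channel blockers reduce lysis of infected cells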; conditions: P. falciparum Indochina infected erythrocytes, osmotic lysis OD700; higher = more signal, called active from +8 up or from −8 down
[15] = osmotic lysis modulators in infected erythrocytes, primary screen, PSAC antagonist project, cell-based, P. falciparum Indochina, OD700, 3 h (AID 1156); conditions: higher = more signal, called active from +8 up or from −8 down
[16] = PSAC antagonists in infected red cells, primary screen, cell-based, P. falciparum Indochina, OD700, 18 h (AID 1157); conditions: P. falciparum Indochina infected erythrocytes, osmotic lysis OD700, 18 h; higher = more signal, called active from +8 up or from −8 down
[17] = modulators of S6 phosphorylation in cells, primary screen, cell-based, A549, cytoblot, luminescence, serum-stimulated (AID 1158); conditions: A549 phospho-S6 cytoblot, 5 h, higher = more signal;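 note: serum-stimulated A549 lung adenocarcinoma cells; signal is phosphorylated S6 detected by cytoblot immunostaining with HRP secondary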
[18] = target: NADPH oxidase 2 (Homo sapiens) (UniProt P04839); assay: NOX2-dependent H2O2 signal modulators, primary screen, NOX inhibitor project, cell-based, HEK293-NOX2, PMA-stimulated, Amplex Red fluorescence (AID 1159); conditions: 45 min, higher = more signal, called active from +8 up or from −8 down; note: test concentration not given here
[19] = target: NADPH oxidase 4 (Homo sapiens) (UniProt Q9NPH5); assay: NOX4-dependent H2O2 signal modulators, primary screen, NOX inhibitor project, cell-based, HEK293-NOX4, tetracycline-induced, Amplex Red fluorescence (AID 1160); conditions: 45 min, higher = more signal, called active from +8 up or from −8 down
[20] = target: NADPH oxidase 5 (Homo sapiens) (UniProt Q96PH1); assay: NOX5-dependent H2O2 signal modulators, primary screen, NOX inhibitor project, cell-based, HEK293-NOX5, Amplex Red fluorescence (AID 1161); conditions: HEK293-NOX5, ionomycin, 45 min, higher = more signal
Sequence of NADPH oxidase 5 (Homo sapiens) (Q96PH1 whole entry, looked up): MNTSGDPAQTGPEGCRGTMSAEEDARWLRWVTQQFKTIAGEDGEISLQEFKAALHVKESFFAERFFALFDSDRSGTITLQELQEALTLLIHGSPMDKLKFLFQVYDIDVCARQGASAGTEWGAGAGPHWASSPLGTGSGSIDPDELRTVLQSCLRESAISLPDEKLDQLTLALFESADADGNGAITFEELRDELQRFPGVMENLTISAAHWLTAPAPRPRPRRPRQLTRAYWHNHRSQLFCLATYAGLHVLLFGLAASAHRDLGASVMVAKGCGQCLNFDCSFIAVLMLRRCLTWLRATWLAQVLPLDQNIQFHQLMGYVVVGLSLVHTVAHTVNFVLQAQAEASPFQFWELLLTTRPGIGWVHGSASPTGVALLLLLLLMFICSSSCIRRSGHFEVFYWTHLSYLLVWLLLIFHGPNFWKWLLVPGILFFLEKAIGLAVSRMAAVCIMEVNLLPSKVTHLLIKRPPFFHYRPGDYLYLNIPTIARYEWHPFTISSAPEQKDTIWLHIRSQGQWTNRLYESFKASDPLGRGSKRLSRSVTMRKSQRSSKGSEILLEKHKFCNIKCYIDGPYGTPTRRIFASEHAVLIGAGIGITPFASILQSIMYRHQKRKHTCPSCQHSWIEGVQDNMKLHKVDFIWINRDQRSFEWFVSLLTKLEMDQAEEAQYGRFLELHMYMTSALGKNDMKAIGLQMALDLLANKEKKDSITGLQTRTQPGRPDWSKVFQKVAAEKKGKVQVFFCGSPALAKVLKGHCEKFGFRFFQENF

Sequence of NADPH oxidase 4 (Homo sapiens) (Q9NPH5 whole entry, looked up): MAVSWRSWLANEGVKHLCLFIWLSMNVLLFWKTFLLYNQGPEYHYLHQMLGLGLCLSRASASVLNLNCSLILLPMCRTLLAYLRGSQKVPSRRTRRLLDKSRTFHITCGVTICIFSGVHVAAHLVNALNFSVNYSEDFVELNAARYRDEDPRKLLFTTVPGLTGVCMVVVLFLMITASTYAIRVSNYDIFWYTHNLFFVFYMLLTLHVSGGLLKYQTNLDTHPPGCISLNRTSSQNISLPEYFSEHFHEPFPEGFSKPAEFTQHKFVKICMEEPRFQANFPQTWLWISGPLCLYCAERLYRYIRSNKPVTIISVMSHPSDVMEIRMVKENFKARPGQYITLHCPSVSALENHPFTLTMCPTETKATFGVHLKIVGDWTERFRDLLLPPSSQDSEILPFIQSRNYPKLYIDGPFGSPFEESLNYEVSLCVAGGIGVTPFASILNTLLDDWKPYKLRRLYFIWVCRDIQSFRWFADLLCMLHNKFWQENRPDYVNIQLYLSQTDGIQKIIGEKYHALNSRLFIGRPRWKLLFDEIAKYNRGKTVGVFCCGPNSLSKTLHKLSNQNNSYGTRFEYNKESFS
Sequence of Streptavidin (Streptomyces avidinii) (P22629 whole entry, looked up): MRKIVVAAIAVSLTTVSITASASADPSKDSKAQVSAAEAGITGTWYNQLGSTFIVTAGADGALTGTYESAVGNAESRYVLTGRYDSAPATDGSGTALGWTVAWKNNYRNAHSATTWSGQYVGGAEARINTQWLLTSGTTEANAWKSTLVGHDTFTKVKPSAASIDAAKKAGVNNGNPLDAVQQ
Sequence of Torsin-1A (Homo sapiens) (O14656 whole entry, looked up): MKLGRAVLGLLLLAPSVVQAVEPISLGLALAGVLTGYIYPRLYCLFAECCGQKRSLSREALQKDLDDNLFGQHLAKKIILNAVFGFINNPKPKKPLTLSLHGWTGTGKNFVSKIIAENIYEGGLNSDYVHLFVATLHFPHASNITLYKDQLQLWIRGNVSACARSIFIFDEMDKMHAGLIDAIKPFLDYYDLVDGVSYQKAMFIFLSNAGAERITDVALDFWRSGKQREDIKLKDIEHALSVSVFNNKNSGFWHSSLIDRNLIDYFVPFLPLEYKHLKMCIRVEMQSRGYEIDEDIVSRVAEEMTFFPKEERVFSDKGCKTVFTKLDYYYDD
Sequence of NADPH oxidase 2 (Homo sapiens) (P04839 whole entry, looked up): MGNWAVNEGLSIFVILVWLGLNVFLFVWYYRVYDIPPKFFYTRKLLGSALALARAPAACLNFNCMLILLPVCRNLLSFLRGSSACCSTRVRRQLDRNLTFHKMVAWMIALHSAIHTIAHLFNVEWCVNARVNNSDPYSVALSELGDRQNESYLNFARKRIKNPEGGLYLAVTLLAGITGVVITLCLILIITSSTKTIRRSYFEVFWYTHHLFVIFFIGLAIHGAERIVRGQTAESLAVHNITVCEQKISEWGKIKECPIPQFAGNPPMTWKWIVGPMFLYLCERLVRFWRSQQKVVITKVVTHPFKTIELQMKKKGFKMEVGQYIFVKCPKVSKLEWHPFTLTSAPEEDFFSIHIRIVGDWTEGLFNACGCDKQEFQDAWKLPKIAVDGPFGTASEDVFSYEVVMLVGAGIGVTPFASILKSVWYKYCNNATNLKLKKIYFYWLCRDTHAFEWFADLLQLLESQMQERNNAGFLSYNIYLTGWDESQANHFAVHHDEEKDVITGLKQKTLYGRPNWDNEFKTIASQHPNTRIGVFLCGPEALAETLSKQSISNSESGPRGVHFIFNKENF

C=C(C)[C@@H]1CC=C(C(O)C2C=CC3C(=O)NC(=O)C3N2Nc2ccccn2)CC1 (stereo not given in full)
composite z-score [1]: 0.742 | z-score [2]: 0.715 (inactive) | z-score [3]: -0.555 (inactive) | z-score [4]: -0.14 (inactive) | z-score [5]: 0.621 (inactive) | composite z-score [6]: 0.717 | composite z-score [7]: 0.093 | composite z-score (Torsin-1A (Homo sapiens) [8]): 1.1 | composite z-score (Torsin-1A (Homo sapiens) [9]): 0.705 | composite z-score [10]: 2.28 | z-score [11]: -1.56 (inactive) | composite z-score [12]: 0.497 | z-score [13]: 0.671 (inactive) | z-score [14]: 0.613 (inactive) | z-score [15]: 0.0385 (inactive) | z-score [16]: 0.876 (inactive) | z-score [17]: -1.11 | z-score [18]: -1.02 (inactive) | z-score [19]: -2.89 (inactive) | z-score [20]: -2.69

COCCOC(=O)N1C(=O)[C@@]2(c3cc(C#CCNC(N)=O)ccc31)[C@H](c1ccccc1OCCO)N1[C@H](c3ccccc3)[C@H](c3ccccc3)OC(=O)[C@H]1[C@@H]2C(=O)NC[C@H](O)c1ccccc1
composite z-score [1]: 0.439 | z-score [2]: -0.429 (inactive) | z-score [3]: -0.209 (inactive) | z-score [4]: -1 (inactive) | z-score [5]: 0.172 (inactive) | composite z-score [6]: 0.903 | composite z-score [7]: -0.0375 | composite z-score (Torsin-1A (Homo sapiens) [8]): 0.834 | composite z-score (Torsin-1A (Homo sapiens) [9]): 0.525 | composite z-score [10]: 1.87 | z-score [11]: 0.369 (inactive) | composite z-score [12]: 0.346 | z-score [13]: 2.18 (inactive) | z-score [14]: 0.758 (inactive) | z-score [15]: 0.299 (inactive) | z-score [16]: 0.751 (inactive) | z-score [17]: -0.209 | z-score [18]: 1.02 (inactive) | z-score [19]: 1.17 (inactive) | z-score [20]: 0.219

O=C/C=C/c1ccccc1Cl
composite z-score [1]: -0.159 | z-score [2]: -0.724 (inactive) | z-score [3]: -0.904 (inactive) | z-score [4]: -0.0243 (inactive) | z-score [5]: -0.468 (inactive) | composite z-score [6]: 0.143 | composite z-score [7]: 0.0705 | composite z-score (Torsin-1A (Homo sapiens) [8]): -0.342 | composite z-score (Torsin-1A (Homo sapiens) [9]): 0.081 | composite z-score [10]: -0.0129 | z-score [11]: 2.11 (inactive) | composite z-score [12]: -0.191 | z-score [13]: 0.159 (inactive) | z-score [14]: 0.282 (inactive) | z-score [15]: -2.03 (inactive) | z-score [16]: 0.206 (inactive) | z-score [17]: 1.11 | z-score [18]: -0.129 (inactive) | z-score [19]: -0.729 (inactive) | z-score [20]: 1.38

CC1CC/C=C\[C@H]2OC34C=CCN(Cn5nnc6ccccc65)C(=O)[C@H]3N(C(C)CO)C(=O)[C@@H]4C2C(=O)O1 (stereo not given in full)
composite z-score [1]: -0.501 | z-score [2]: 0.349 (inactive) | z-score [3]: -0.182 (inactive) | z-score [4]: -1.03 (inactive) | z-score [5]: -0.542 (inactive) | composite z-score [6]: -0.465 | composite z-score [7]: -0.0675 | composite z-score (Torsin-1A (Homo sapiens) [8]): -0.276 | composite z-score (Torsin-1A (Homo sapiens) [9]): -1 | composite z-score [10]: -0.362 | z-score [11]: 0.0838 (inactive) | composite z-score [12]: -0.204 | z-score [13]: 2.25 (inactive) | z-score [14]: 0.974 (inactive) | z-score [15]: 1.03 (inactive) | z-score [16]: 0.477 (inactive) | z-score [17]: 0.0801 | z-score [18]: 0.963 (inactive) | z-score [19]: 0.173 (inactive) | z-score [20]: 1.79

COC(=O)Cn1c(C(=O)N2CCCC2)cc2c1C[C@H]1CN(C(=O)c3ccccc3)[C@@](Cc3ccc(OC)cc3)(C(=O)OC)[C@@H]21
composite z-score [1]: 0.381 | z-score [2]: -2.77 (inactive) | z-score [3]: 0.74 (inactive) | z-score [4]: 1.72 (inactive) | z-score [5]: 1.59 (inactive) | composite z-score [6]: 0.927 | composite z-score [7]: 0.711 | composite z-score (Torsin-1A (Homo sapiens) [8]): -0.0629 | composite z-score (Torsin-1A (Homo sapiens) [9]): 0.306 | composite z-score [10]: -0.812 | z-score [11]: -1.45 (inactive) | composite z-score [12]: 0.51 | z-score [13]: 15.3 (active) | z-score [14]: 2.13 (inactive) | z-score [15]: 1.68 (inactive) | z-score [16]: 1.43 (inactive) | z-score [17]: -0.56 | z-score [18]: 0.857 (inactive) | z-score [19]: 0.778 (inactive) | z-score [20]: 2.44

COC(=O)[C@H]1[C@@H]2COc3ccccc3[C@H]2N[C@H]1C(=O)OC
composite z-score [1]: -0.0215 | z-score [2]: 0.508 (inactive) | z-score [3]: -0.411 (inactive) | z-score [4]: 2.13 (inactive) | z-score [5]: -0.827 (inactive) | composite z-score [6]: -0.142 | composite z-score [7]: -0.118 | composite z-score (Torsin-1A (Homo sapiens) [8]): 0.425 | composite z-score (Torsin-1A (Homo sapiens) [9]): 0.775 | composite z-score [10]: 0.264 | z-score [11]: 0.896 (inactive) | composite z-score [12]: -0.0046 | z-score [13]: 0.262 (inactive) | z-score [14]: -0.122 (inactive) | z-score [15]: -0.406 (inactive) | z-score [16]: -0.21 (inactive) | z-score [17]: 0.12 | z-score [18]: -2.88 (inactive) | z-score [19]: 0.28 (inactive) | z-score [20]: -1.9

CN1C(=O)C2C=CC(C(O)C3CC=CCC3)N(Nc3ccccc3)C2C1=O (stereo not given)
composite z-score [1]: 0.521 | z-score [2]: 0.758 (inactive) | z-score [3]: -0.269 (inactive) | z-score [4]: -0.333 (inactive) | z-score [5]: 0.0874 (inactive) | composite z-score [6]: 0.505 | composite z-score [7]: 0.208 | composite z-score (Torsin-1A (Homo sapiens) [8]): 0.664 | composite z-score (Torsin-1A (Homo sapiens) [9]): 1.06 | composite z-score [10]: 1.57 | z-score [11]: -1.08 (inactive) | composite z-score [12]: 0.346 | z-score [13]: 0.756 (inactive) | z-score [14]: 0.0735 (inactive) | z-score [15]: -0.139 (inactive) | z-score [16]: 0.459 (inactive) | z-score [17]: -0.879 | z-score [18]: -1.81 (inactive) | z-score [19]: -3.23 (inactive) | z-score [20]: -3.05

COc1ccc([Si](C)(C)[C@H]2[C@H](CC(=O)N(CCO)Cc3ccccc3)O[C@@]3(C(=O)N(C)c4ccccc43)[C@@H]2C)cc1
composite z-score [1]: 0.321 | z-score [2]: -5.59 (inactive) | z-score [3]: -0.306 (inactive) | z-score [4]: 4.69 (inactive) | z-score [5]: 0.0125 (inactive) | composite z-score [6]: 0.153 | composite z-score [7]: -0.0986 | composite z-score (Torsin-1A (Homo sapiens) [8]): 0.0317 | composite z-score (Torsin-1A (Homo sapiens) [9]): 0.83 | composite z-score [10]: 1.65 | z-score [11]: 1.28 (inactive) | composite z-score [12]: 0.106 | z-score [13]: 9.01 (active) | z-score [14]: 0.781 (inactive) | z-score [15]: -1.12 (inactive) | z-score [16]: -0.698 (inactive) | z-score [17]: 0.342 | z-score [18]: -0.246 (inactive) | z-score [19]: 0.129 (inactive) | z-score [20]: -2.43
